From PubChem BioAssay
Cruzain inh noDet – inhibitors of Trypanosoma cruzi cruzain without detergent; 2.3% of 200,000 active; P25779; Potency, µM, for inactives: max response, negative = inhibition, actives largely listed as inhibitors; purified cruzain, Z-FR-AMC fluorescence, no detergent;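 note: plate controls were enzyme without inhibitor for no effect and buffer without enzyme for full effect; nearly all actives have a fitted effect of over 40% in size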
Target sequence (P25779 123-467 limits assumed): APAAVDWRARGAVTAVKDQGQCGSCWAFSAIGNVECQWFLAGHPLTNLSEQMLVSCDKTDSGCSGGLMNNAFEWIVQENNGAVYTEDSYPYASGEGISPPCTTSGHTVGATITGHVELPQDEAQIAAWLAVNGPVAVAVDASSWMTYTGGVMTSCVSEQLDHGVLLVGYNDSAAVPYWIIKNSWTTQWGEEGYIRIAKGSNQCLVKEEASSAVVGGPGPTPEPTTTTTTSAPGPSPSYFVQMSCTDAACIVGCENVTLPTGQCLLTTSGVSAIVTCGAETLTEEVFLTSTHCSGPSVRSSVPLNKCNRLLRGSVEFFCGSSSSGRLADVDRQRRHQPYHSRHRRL
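Purified cruzain at 1.5 nM, pre-incubated 15 min with compound at room temperature in 100 mM sodium acetate pH 5.5, 5 mM DTT, 0.00005% Triton X-100. Reaction started with 2 uM Z-FR-AMC; AMC fluorescence increase over 60 s gives rate.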
Cruzain inh Det – blocks cruzain activity in presence of Triton detergent | purified cruzain, Z-FR-AMC fluorescence, 0.01% Triton | P25779 | AID 1478 | Potency, µM, inactives show max response, negative = inhibition, usual class: inhibitors | 0.43% of 200,000 active;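 note: plate controls were neutral wells for no effect and buffer without enzyme for full effect; nearly all actives have a fitted effect of over 40% in size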
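Cruzain (1.5 nM) preincubated 15 min at RT with compound in 100 mM sodium acetate pH 5.5, 5 mM DTT, 0.01% Triton X-100. Reaction started with 2 uM Z-FR-AMC; AMC fluorescence (ex 360/em 450 nm) change over 60 s gave rate.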
* marks the source's active call; other numbers are inactive results; ? = inconclusive; ! = not active in a repeat. A selection: hits, their analogues and other compounds. The true share with any hit is near 2.4%. Calls come from the whole dose curve; as a rule, active = well fitted curve in the direction sought with a large enough effect; inconclusive = small, poorly fitted or top-dose-only effect, or another doubt; inactive = no such curve, though single readings can be large; an effect the other way counts as inactive or inconclusive. Potency is the fitted concentration of half-maximal effect.

SMILES	Cruzain inh noDet	Cruzain inh Det
O=c1cc2nc(-c3cccs3)nc(SCCOc3ccc(Cl)cc3)n2[nH]1	-2.9%	3.7%
Cc1ccc(-c2cc(-c3ccccc3O)nc(N/N=C/c3cccnc3)n2)cc1	25.1µM*	3.0%
COc1ccccc1OCCSc1nc(-c2ccc(C(C)(C)C)cc2)nc2cc(=O)[nH]n12	-9.0%	-5.6%
Cc1cccn2c(=O)c3cc(C#N)c(=O)n(-c4nnc(SCc5ccc(Cl)cc5)s4)c3nc12	20µM*	-6.2%
Cc1cccc(C)c1-n1c(C)cc(/C=N/NC(N)=S)c1C	?	-16.3%
CCc1ccccc1NC(=O)c1nnn(CC(=O)Nc2c(C)cc(C)cc2C)c1N	31.6µM*	0.3%
Cc1ccc(S(=O)(=O)c2cc3c(=O)n4ccccc4nc3n(CC3CCCO3)c2=N)cc1C (configuration not stated)	-28.0%	31.6µM*
N#C/C(=C\c1cn(-c2ccccc2)nc1-c1cc2ccccc2o1)c1nc2ccccc2[nH]1	7.94µM*	-2.6%
O=C(CSc1nc(-c2ccccc2)cs1)Nc1nccs1	25.1µM*	5.0%
O=C(Nc1nc(-c2ccccc2)cs1)C1CCCN(S(=O)(=O)c2cccc([N+](=O)[O-])c2)C1 (configuration not stated)	7.94µM*	-3.9%
Cc1occc1C(=O)N=Nc1c(O)n(C)c2ccccc12	-7.7%	-5.2%
CCOc1ccccc1-n1c(SCC(=O)N2CCOCC2)nnc1-c1ccccn1	-2.2%	-6.2%
C=CCn1c(SCC(=O)NC2CCCCC2)nnc1-c1ccc(OC)cc1	-8.6%	0.8%
Cc1nc(NC(=O)c2ccccc2)sc1-c1csc(NCc2ccccc2)n1	?	3.7%
COc1ccccc1NC(=O)CSc1ncc2c(n1)-c1cc(Cl)ccc1N(Cc1ccccc1)S2(=O)=O	6.31µM*	-2.2%
CC(=O)Nc1ccc(S(=O)(=O)NCC2CCC(C(=O)NCCCOC(C)C)CC2)cc1 (configuration not stated)	9.3%	-0.3%
CN(C)C(=O)c1ccc2c(c1[N+](=O)[O-])C(=O)c1ccccc1C2=O	-11.1%	-0.1%
Cc1c2cccc(Sc3ccccc3)c2c2c3c(cccc13)[S+](c1ccccc1)C2 (configuration not stated)	2.51µM*	0.9%
Cc1ccc(-c2nc3c(cnn3-c3ccccc3)c(=O)n2-c2ccc(Cl)cc2)cc1	-10.6%	-2.6%
COC(=O)Cn1c(=NC(=O)c2nc3ccccc3s2)sc2cc(S(C)(=O)=O)ccc21	17.2%	-8.3%
COc1ccccc1NC(=O)c1cc(Cl)ccc1NC(=O)c1ccco1	2.9%	-2.7%
COc1cccc(C2CC(=O)N3CN(C4CCCCC4)CSC3=C2C#N)c1 (configuration not stated)	9.7%	28.2µM*
O=C(Nc1ccc(Br)cc1)/C(=C/c1cccc([N+](=O)[O-])c1)NC(=O)C1CCCCC1	-26.7%	2.3%
O=C(NCc1ccccc1)N1CCc2c(sc3c2CCCC3)C1c1ccccc1 (configuration not stated)	?	-2.4%
CCOC(=O)CSc1ncnc2c1sc1nc(N3CCOCC3)c3c(c12)CCCC3	-6.0%	-4.8%
SMILES	Cruzain inh noDet	Cruzain inh Det
CCc1ccc(NC(=O)CN2CCc3ccccc3C2)cc1	-9.6%	0.3%
Nc1c(-c2nc(-c3ccc4c(c3)OCO4)cs2)c2ccccn2c1C(=O)c1ccc(Cl)cc1	?	0.1%
CCc1nn(CC(=O)NCCCOC)c(=O)c2cc3ccccc3n12	-11.5%	-0.7%
COc1cccc(N=Nc2c(N)[nH]n3c(=O)cc(-c4ccccc4)nc23)c1	12.6µM*	0.1%
CC(=O)Nc1c2c(nn1-c1ccc(C)cc1C)CSC2	1.9%	-1.7%
O=C(NC12CC3CC(CC(C3)C1)C2)N1CCN(c2ccccn2)CC1	-1.7%	-0.8%
CC(C)c1ccc2oc(-c3ccc(NC(=O)c4ncn[nH]4)cc3)nc2c1	12.6µM*	-7.6%
CCOC(=O)C(Sc1ncnc2c1sc1nc(N3CCOCC3)c3c(c12)CCCC3)c1ccccc1 (configuration not stated)	3.16µM*	8.3%
CCc1cccc(CC)c1NC(=O)c1ccc2c(c1)CCN2S(=O)(=O)c1ccccc1	-2.8%	-1.9%
Cc1ccc(NC(=O)NC(=O)COc2ccc(Cl)cc2Cl)c(C)c1	12.6µM*	0.2%
CCN(CC)CCNC(=O)c1ccc2c(c1)sc1nc(-c3ccc(F)cc3)cn12	-4.5%	-1.2%
COc1cc(OC)cc(C(=O)Nc2ccc(-c3nc4cc(C(C)C)ccc4o3)cc2)c1	12.6µM*	-1.9%
COc1cccc(N2CCN(C(=O)c3cccn3-c3nnc(N4CCCCC4)s3)CC2)c1	-8.9%	0.0%
COc1ccccc1NC(=O)Cn1nnc(C(=O)NCc2cccs2)c1N	-25.6%	0.3%
O=S(=O)(O)c1cc(S(=O)(=O)O)c2c(N=Nc3cccc4ccccc34)c(O)ccc2c1	22.0%	2.7%
Cc1cccc(-c2nc(SCCCOc3ccccc3Cl)n3[nH]c(=O)cc3n2)c1	15.8µM*	2.8%
CCOC(=O)/C(C#N)=C1/SC(CC)C(=O)N1c1ccc(C)cc1 (configuration not stated)	0.0%	-2.0%
CN(C)Cc1c(O)ccc2oc(Cc3ccccc3)cc12	-5.4%	-0.6%
CCOC(=O)c1oc2ccc(S(=O)(=O)n3nc(-c4ccc(C)cc4)cc3N)cc2c1C	?	-0.8%
CCOc1ccc(-c2nc(SCC(=O)Nc3ccc(C)c(C)c3)n3[nH]c(=O)cc3n2)cc1	6.4%	2.0%
Clc1ccc(N2CCN(c3ncnc4c3cnn4-c3ccccc3)CC2)cc1Cl	6.7%	2.5%
COC(=O)c1c(NC(=O)Cc2cccs2)sc(C(=O)N2CCCCC2)c1C	-7.5%	-4.6%
CNC(=O)c1cc2c(=O)n3cc(C)ccc3nc2n(C(C)C)c1=N	?	28.2µM*
Cc1ccc2c(c1)sc1nc(=O)n(-c3ccc(Cl)c(Cl)c3)c(=O)n12	20µM*!	-2.2%
COc1cccc(-c2nc(-c3ccc4c(c3)-c3ccccc3S4(=O)=O)c(-c3ccccc3)[nH]2)c1OC	12.6µM*	-9.7%
SMILES	Cruzain inh noDet	Cruzain inh Det
Cc1nc2nc3c(c(=O)n2[nH]1)CCCC3	0.0%	0.8%
CCC1=C2CC[C@H]3C(=O)N(c4ccccc4)C(=O)[C@H]3[C@H]2[C@@]2(C)C(=NCC(=O)OC)OC(=O)N2C1=O	8.1%	-0.5%
Cc1ccc(C(=O)COC(=O)C(Cc2c[nH]c3ccccc23)NC(=O)c2ccc(C(C)(C)C)cc2)cc1 (configuration not stated)	10µM*	2.0%
O=C(Cn1c(=O)n(Cc2ccco2)c(=O)c2c3c(sc21)CCCCC3)Nc1ccccc1	?	28.2µM*
CC(=O)Nc1ccc(NC(=O)c2ccc3c(c2)CCN3S(=O)(=O)c2ccc(C)cc2)cc1	11.7%	0.4%
Cc1ccc(NC(=O)c2oc3ccccc3c2NC(=O)c2cc3ccccc3o2)cc1	?	0.4%
CCOC(=O)c1ccc(NC(=O)CSc2nc(-c3ccc(OC)cc3)cc(C(F)(F)F)c2C#N)cc1	-2.7%	0.1%
CN(C)S(=O)(=O)c1cccc(-c2nn(-c3ccccc3)cc2/C=C(\C#N)c2nc3ccccc3[nH]2)c1	?	-3.3%
CC(=O)c1nn(-c2cccc(Br)c2)cc1C(=O)c1ccc(C)cc1	-0.1%	-4.2%
Cc1ccc(Cl)cc1NC(=O)CCCn1c(=O)c2cccn2c2cccnc21	2.3%	0.0%
O=C(NCCc1ccccc1)/C(=C\c1ccc([N+](=O)[O-])cc1)NC(=O)c1ccc(Br)cc1	6.31µM*	-1.9%
CCn1c(CN2CCN(C)CC2)nc2cc(NC(=O)c3cc(OC)c(OC)c(OC)c3)ccc21	-3.5%	-3.0%
O=C(CSc1ccccc1C(=O)O)Nc1cccc(C(=O)O)c1	-5.5%	0.2%
COc1ccccc1NC(=O)CSc1ncc2c(n1)-c1ccccc1N(Cc1ccccc1C)S2(=O)=O	7.94µM*	-0.1%
Oc1nc(Nc2ccc(Cl)cc2Cl)sc1/C=C1\C=Nc2ccccc21	25.1µM*	-6.4%
COc1cccc(-c2nn(C)c3sc(C(=O)NCc4ccc5c(c4)OCO5)cc23)c1	?	-3.2%
O=C(NCc1ccco1)c1ccc2c(c1)N(Cc1ccccc1)C(=O)CS2=O (configuration not stated)	-10.8%	-4.6%
COc1ccccc1NC(=O)Nc1ccc(Br)cn1	-6.3%	-1.4%
O=S(=O)(c1ccccc1)N1CCC2(CCN(c3cccc(-c4ccccc4)c3)CC2)CC1	14.9%	6.8%
CCn1c(CCCNC(=O)c2ccc(F)cc2)nc2ccccc21	-6.7%	4.8%
